Assay results taken from PubChem BioAssay AID1159580 (chemical genetic matrix, 2015).
The whole screen tested about 5,500 compounds, of which about 2,000 (36%) were called active. Not shown: some 18% with an inconclusive outcome. Cut-off read from the data, not from the text of the source: active = normalized growth mostly below about 0.91 (no sharp cut-off); inconclusive = no clear call, values can overlap the other calls; inactive = mostly above about 0.92. The list shows a part of the results.

Test: chemical genetic growth profiling, strain panel (AID 1159580);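 note: tested at 20 µM; growth read once vehicle control cultures reached saturation at 30 °C; 1 = growth at the plate median or of vehicle wells; lower values mean less growth of the strain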
Conditions: growth OD

Measured: normalized growth

COc1c2occc2cc2ccc(=O)oc12
active: S. cerevisiae deletion strains, locus YKR001C, strain vps1, active compounds read low 0.863 | S. cerevisiae deletion strains, locus YLL001W, strain dnm1, active compounds read low 0.874 | S. cerevisiae deletion strains, locus YLR221C, strain rsa3, active compounds read low 0.891 | S. cerevisiae deletion strains, locus YLR320W, strain mms22, active compounds read low 0.833 | S. cerevisiae deletion strains, locus YML032C, strain rad52, active compounds read low 0.876 | S. cerevisiae deletion strains, locus YML120C, strain ndi1, active compounds read low 0.866 | S. cerevisiae deletion strains, locus YNL209W, strain ssb2, active compounds read low 0.923 | S. cerevisiae deletion strains, locus YNL307C, strain MCK1, active compounds read low 0.88 | S. cerevisiae deletion strains, locus YNL322C, strain KRE1 (second series), active compounds read low 0.763 | S. cerevisiae deletion strains, locus YOR106W, strain vam3, active compounds read low 0.701 | S. cerevisiae deletion strains, locus YOR184W, strain ser1, active compounds read low 0.859 | S. cerevisiae deletion strains, locus YOR290C, strain snf2, active compounds read low 0.856
inactive: S. cerevisiae deletion strains, locus YJR075W, strain HOC1, active compounds read low 0.976 | S. cerevisiae deletion strains, locus YKL009W, strain mrt4, active compounds read low 0.909 | S. cerevisiae deletion strains, locus YKL068W, active compounds read low 0.996 | S. cerevisiae deletion strains, locus YKL085W, strain MDH1 (second series), active compounds read low 1 | S. cerevisiae deletion strains, locus YKL085W, strain MDH1, active compounds read low 1 | S. cerevisiae deletion strains, locus YKL160W, strain elf1, active compounds read low 0.948 | S. cerevisiae deletion strains, locus YKL190W, strain CNB1, active compounds read low 0.979 | S. cerevisiae deletion strains, locus YKR026C, strain gcn3, active compounds read low 0.983 | S. cerevisiae deletion strains, locus YKR091W, strain srl3, active compounds read low 0.982 | S. cerevisiae deletion strains, locus YLL026W, active compounds read low 0.973 | S. cerevisiae deletion strains, locus YLL041C, strain sdh2, active compounds read low 0.981 | S. cerevisiae deletion strains, locus YLR027C, strain aat2, active compounds read low 0.952 | S. cerevisiae deletion strains, locus YLR039C, strain RIC1, active compounds read low 0.851 | S. cerevisiae deletion strains, locus YLR058C, strain SHM2, active compounds read low 0.988 | S. cerevisiae deletion strains, locus YLR102C, strain apc9, active compounds read low 0.986 | S. cerevisiae deletion strains, locus YLR113W, strain HOG1, active compounds read low 1.08 | S. cerevisiae deletion strains, locus YLR258W, strain gsy2, active compounds read low 0.945 | S. cerevisiae deletion strains, locus YLR262C, strain YPT6 (second series), active compounds read low 0.955 | S. cerevisiae deletion strains, locus YLR262C, strain YPT6, active compounds read low 0.91 | S. cerevisiae deletion strains, locus YLR268W, strain sec22, active compounds read low 0.93 | S. cerevisiae deletion strains, locus YLR330W, strain CHS5, active compounds read low 0.991 | S. cerevisiae deletion strains, locus YLR342W, strain FKS1 (second series), active compounds read low 0.971 | S. cerevisiae deletion strains, locus YLR342W, strain FKS1, active compounds read low 0.965 | S. cerevisiae deletion strains, locus YLR357W, strain rsc2, active compounds read low 1.01 | S. cerevisiae deletion strains, locus YLR370C, strain arc18, active compounds read low 0.914 | S. cerevisiae deletion strains, locus YLR371W, strain rom2, active compounds read low 0.969 | S. cerevisiae deletion strains, locus YLR384C, strain iki3, active compounds read low 0.963 | S. cerevisiae deletion strains, locus YLR418C, strain cdc73, active compounds read low 0.95 | S. cerevisiae deletion strains, locus YML016C, strain PPZ1, active compounds read low 0.987 | S. cerevisiae deletion strains, locus YML124C, strain tub3, active compounds read low 0.996 | S. cerevisiae deletion strains, locus YMR058W, strain fet3, active compounds read low 0.927 | S. cerevisiae deletion strains, locus YMR078C, strain ctf18, active compounds read low 0.974 | S. cerevisiae deletion strains, locus YMR125W, strain sto1, active compounds read low 1.01 | S. cerevisiae deletion strains, locus YMR129W, active compounds read low 0.99 | S. cerevisiae deletion strains, locus YMR205C, strain PFK2, active compounds read low 0.941 | S. cerevisiae deletion strains, locus YMR223W, strain ubp8, active compounds read low 0.924 | S. cerevisiae deletion strains, locus YMR231W, strain pep5, active compounds read low 0.989 | S. cerevisiae deletion strains, locus YMR263W, strain SAP30, active compounds read low 0.942 | S. cerevisiae deletion strains, locus YMR307W, strain GAS1, active compounds read low 0.949 | S. cerevisiae deletion strains, locus YNL067W, strain RPL9B, active compounds read low 0.939 | S. cerevisiae deletion strains, locus YNL071W, strain lat1, active compounds read low 0.947 | S. cerevisiae deletion strains, locus YNL128W, strain TEP1, active compounds read low 0.962 | S. cerevisiae deletion strains, locus YNL153C, strain GIM3, active compounds read low 0.983 | S. cerevisiae deletion strains, locus YNL183C, strain NPR1, active compounds read low 0.971 | S. cerevisiae deletion strains, locus YNL233W, strain BNI4, active compounds read low 0.944 | S. cerevisiae deletion strains, locus YNL248C, strain rpa49, active compounds read low 0.901 | S. cerevisiae deletion strains, locus YNL250W, strain rad50, active compounds read low 0.968 | S. cerevisiae deletion strains, locus YNL271C, strain bni1, active compounds read low 0.983 | S. cerevisiae deletion strains, locus YNL298W, strain CLA4, active compounds read low 0.933 | S. cerevisiae deletion strains, locus YNL322C, strain KRE1, active compounds read low 1 | S. cerevisiae deletion strains, locus YNR049C, strain mso1, active compounds read low 0.962 | S. cerevisiae deletion strains, locus YNR052C, strain pop2, active compounds read low 0.978 | S. cerevisiae deletion strains, locus YOL006C, strain TOP1, active compounds read low 0.79 | S. cerevisiae deletion strains, locus YOL012C, strain htz1 0.845 | S. cerevisiae deletion strains, locus YOL147C, strain pex11, active compounds read low 0.982 | S. cerevisiae deletion strains, locus YOR001W, strain rrp6, active compounds read low 0.958 | S. cerevisiae deletion strains, locus YOR061W, strain CKA2, active compounds read low 0.99 | S. cerevisiae deletion strains, locus YOR069W, strain VPS5, active compounds read low 0.991 | S. cerevisiae deletion strains, locus YOR070C, strain gyp1, active compounds read low 0.956 | S. cerevisiae deletion strains, locus YOR080W, strain dia2, active compounds read low 0.95 | S. cerevisiae deletion strains, locus YOR083W, strain WHI5, active compounds read low 0.914 | S. cerevisiae deletion strains, locus YOR136W, strain idh2, active compounds read low 0.974 | S. cerevisiae deletion strains, locus YOR144C, strain elg1, active compounds read low 0.97 | S. cerevisiae deletion strains, locus YOR231W, strain MKK1, active compounds read low 1.01 | S. cerevisiae deletion strains, locus YOR265W, strain rbl2, active compounds read low 0.963 | S. cerevisiae deletion strains, locus YOR270C, strain vph1, active compounds read low 0.83 | S. cerevisiae deletion strains, locus YOR316C, strain cot1, active compounds read low 1 | S. cerevisiae deletion strains, locus YPL051W, strain arl3, active compounds read low 0.939 | S. cerevisiae deletion strains, locus YPL055C, strain LGE1, active compounds read low 0.938 | S. cerevisiae deletion strains, locus YPL078C, strain atp4, active compounds read low 0.964 | S. cerevisiae deletion strains, locus YPL106C, strain sse1, active compounds read low 0.899 | S. cerevisiae deletion strains, locus YPL240C, strain hsp82, active compounds read low 0.965 | S. cerevisiae deletion strains, locus YPL241C, strain CIN2, active compounds read low 0.959 | S. cerevisiae deletion strains, locus YPL256C, strain CLN2, active compounds read low 1.1 | S. cerevisiae deletion strains, locus YPR119W, strain clb2, active compounds read low 0.998 | S. cerevisiae deletion strains, locus YPR141C, strain kar3, active compounds read low 1.02 | S. cerevisiae deletion strains, locus YPR163C, strain tif3, active compounds read low 0.983 | S. cerevisiae deletion strains, locus YPR167C, strain met16, active compounds read low 1.01 | S. cerevisiae deletion strains, strain wtn01, active compounds read low 0.966 | S. cerevisiae strains, strain wild type, active compounds read low 1
